Source: PubChem BioAssay
CBFb-RUNX1 inh: qHTS Assay for Compounds Blocking the Interaction Between CBF-beta and RUNX1 for the Treatment of Acute Myeloid Leukemia. Runt-related transcription factor 1 (Homo sapiens) + Core-binding factor subunit beta …. AlphaScreen CBFb-His/RUNX1-biotin binding, biochemical. Potency, µM (titrated, usually from 59.8 µM), without a hit: at the highest dose activity, negative = inhibition, actives largely listed as inhibitors. 230,000 tested, under 10 active. AID 1477, 2009; further: % of control where 0% means no effect
Target sequence (Q01196 whole entry, looked up): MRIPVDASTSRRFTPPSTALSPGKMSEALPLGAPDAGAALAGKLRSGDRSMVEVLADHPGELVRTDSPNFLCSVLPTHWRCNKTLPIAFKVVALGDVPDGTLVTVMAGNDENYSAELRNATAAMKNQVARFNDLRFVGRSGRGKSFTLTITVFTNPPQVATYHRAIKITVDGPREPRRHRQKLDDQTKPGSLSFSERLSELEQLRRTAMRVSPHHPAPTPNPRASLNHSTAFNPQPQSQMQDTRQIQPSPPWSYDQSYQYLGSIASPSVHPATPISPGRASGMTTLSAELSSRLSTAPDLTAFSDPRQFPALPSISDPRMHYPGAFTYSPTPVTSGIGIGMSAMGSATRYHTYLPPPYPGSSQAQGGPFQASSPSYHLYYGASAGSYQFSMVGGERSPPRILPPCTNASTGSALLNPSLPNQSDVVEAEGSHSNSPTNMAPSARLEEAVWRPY
Target sequence (Q13951 whole entry, looked up): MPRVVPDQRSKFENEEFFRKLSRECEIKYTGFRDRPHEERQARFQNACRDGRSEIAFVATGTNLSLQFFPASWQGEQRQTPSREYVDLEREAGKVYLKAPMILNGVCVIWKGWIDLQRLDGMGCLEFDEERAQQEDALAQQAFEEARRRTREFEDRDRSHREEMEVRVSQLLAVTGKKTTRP
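Read-out: AlphaScreen. Format: His-CBF-beta with biotinylated RUNX1 (30 nM each) preincubated 20 min, compound 15 min, Ni-chelate plus streptavidin beads 90 min; room temperature throughout.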
ALDH1A1 block: qHTS Assay for Inhibitors of Aldehyde Dehydrogenase 1 (ALDH1A1); Aldehyde dehydrogenase 1A1 (Homo sapiens), P00352; Purified ALDH1A1, NADH fluorescence, propionaldehyde substrate; Potency, µM (top dose mostly 75.3 µM), for inactives: at the top dose activity, negative = inhibition, hits mostly inhibitors; actives 7.3% (n = 220,000); active means well fitted inhibition curve with a large enough effect, not every such curve was filed as active; inconclusive means small, poorly fitted or top-dose-only effect, or another doubt; inactive means no such curve, though single readings can be large or run the other way;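 further: potency means the concentration at half of the fitted maximal effect; plate controls were no enzyme wells and a reference inhibitor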
PNC inhibitor: High Content Assay for Compounds that inhibit the Assembly of the Perinucleolar Compartment | PC3M PTB-GFP, PNC prevalence imaging, 16 h; stronger effect = lower value | activity change (PNC), negative = inhibition, % at 10 µM | actives 3.1% (n = 140,000);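 active means readout at or below -70, meaning at least 70% loss of cells showing the perinucleolar compartment, a nuclear body marking cancer cells; inconclusive means readout between -30 and a set limit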;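 further: plate controls were DMSO wells for no effect and camptothecin positive control wells for full effect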
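Compounds are pinned in duplicate onto adhered PC3M cells stably expressing GFP-tagged PTB and incubated 16 h at 37 C. Cells are then fixed, nuclei stained with Hoechst, and PNC-positive cells counted.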
HPGD inh: qHTS Assay for Inhibitors of HPGD (15-Hydroxyprostaglandin Dehydrogenase); 15-hydroxyprostaglandin dehydrogenase [NAD(+)] (Homo sapiens), P15428; Potency, µM, for inactives: at the top dose activity change, negative = inhibition, actives largely listed as inhibitors; purified HPGD, NADH fluorescence kinetic, PGE2 substrate; actives 4.3% (n = 150,000); active means well fitted inhibition curve with a large enough effect, not every such curve was filed as active; inconclusive means small, poorly fitted or top-dose-only effect, or another doubt; inactive means no such curve, though single readings can be large or run the other way; further: potency means the concentration at half of the fitted maximal effect; on the % scale 0 is the no-effect control and ±100 the full control effect
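20 nM HPGD preincubated 15 min at room temperature with compound in 50 mM Tris-HCl pH 8, 0.01% Tween 20. Started with 1 mM NAD+ and 30 uM prostaglandin E2; NADH fluorescence (360/450 nm) read 5 times over 30-s intervals, last minus first.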
HTT ATP protect: qHTS Multiplex Assay to Identify Dual Action Probes in a Cell Model of Huntington: Cytoprotection (ATP); PC12 HTT-Q103 induced, cytoprotection, ATP luminescence, 40 h; Potency, µM (series often up to 56.4 µM), without a hit: cytoprotection (ATP increase), usual class: activators; actives 0.14% (n = 230,000); AID 1471, 2008; further: potency means the concentration at half of the fitted maximal effect; % of control where 0% means no effect; nearly all actives have a fitted effect of over 45% in size
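Compounds were screened for protection of PC12 cells against cell death after tebufenozide induction (100 nM final) of mutant Huntingtin exon 1 (Q103) fused to GFP.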
HTT aggregate: qHTS Multiplex Assay to Identify Dual Action Probes in a Cell Model of Huntington: Aggregate Formation (GFP); actives 1.1% (n = 220,000); AID 1688, 2009; PC12 HttQ103-GFP aggregates, Acumen cytometry, 40 h; Potency, µM (top dose mostly 46.1 µM), for inactives: at the top dose activity change, negative = inhibition, actives largely listed as inhibitors; further: potency means the concentration at half of the fitted maximal effect; on the % scale 0 is the no-effect control and ±100 the full control effect; nearly all actives have a fitted effect of over 60% in size
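Read-out: GFP aggregate count by laser scanning cytometer (488 nm excitation, 500-530 nm emission, 1–25 µm objects >6 SD above background). Cells: PC12, inducible HTTex1-Q103-GFP, 100 nM tebufenozide; compounds titrated.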
* hit, by the source's call; ? = inconclusive; nt = not tested or not shown; [ ] = dose if it differs, or a comment. Rows were chosen to be rich in hits. Some 11% of all compounds tested hit in one or more screens of this group. Unless noted, the call rests on the fitted dose curve; in most records, active means well fitted curve in the direction sought with a large enough effect; inconclusive means small, poorly fitted or top-dose-only effect, or another doubt; inactive means no such curve, though single readings can be large; an effect the other way counts as inactive or inconclusive.

SMILES	CBFb-RUNX1 inh	ALDH1A1 block	PNC inhibitor	HPGD inh	HTT ATP protect	HTT aggregate
O=C(Nc1ccc(Cl)cc1)N1CCCN(Cc2ccccc2F)C1	3%	-7%	-10	13µM*	-42%	-30%
Cc1ccc(C(=O)CSc2nnc(-c3ccncc3)n2C)cc1	5%	10%	nt	nt	9%[10 µM]	13%
CC(C)C(=O)Nc1ncc(C(F)(F)F)cc1Cl	6%	10%	-12	-6%	-10%	14%
C/C(N)=C(/C#N)C(=O)CSc1nc2ccccc2c(=O)n1-c1ccc(C)cc1	8%	?	-26	-20%	3%[1.9 µM]	0%
O=C(Nc1nc2ccccc2s1)c1cc(-c2ccco2)nc2ccccc12	-5%	?	4	?	-4%[1.9 µM]	-2%
CCN(CC)S(=O)(=O)c1ccc(NS(=O)(=O)c2ccc(F)cc2)cc1	-13%	13µM*	10	-14%	-26%	-11%
CC1Cc2ccccc2N1C(=O)CN1CCC(n2nnc3cc(C(F)(F)F)ccc32)CC1 (centres undefined)	2%	11µM*	-28	?	-6%	15%
CCc1cc2c(NC(C(=O)O)C(C)C)ncnc2s1 (centres undefined)	1%	16µM*	10	-6%	8%	6%
Cc1ccc(NCCC(=O)c2ccccc2)cc1Cl	2%	3.2µM*	nt	nt	-7%	-6%
CSc1nc(N2CCOCC2)c2c(c1C#N)CCCCC2	14%	22µM*	?	-14%	-34%[10 µM]	?
Cn1c(=O)c2[nH]c(-c3ccccc3)c(O)c2n(C)c1=O	5%	11µM*	2	?	6%[10 µM]	-3%
CC(C)C[C@@H](CC(=O)N[C@@H](CCCN)CC(=O)N[C@@H]1CCNC[C@H]1C(=O)N[C@H](CC(=O)N[C@@H](CCC(=O)O)CC(=O)O)Cc1ccccc1)NC(=O)[C@@H]1CNCC[C@H]1N	3%	-7%	nt	-5%	3%[1.9 µM]	nt
O=[N+]([O-])c1ccc(Sc2nnnn2-c2ccccc2)c(Cl)c1	-22%	3.5µM*	-2	-12%	1%[10 µM]	?
Cc1onc(-c2c(Cl)cccc2Cl)c1C(=O)NNc1ccccc1	-1%	22µM*	nt	nt	0%[10 µM]	-2%[9.22 µM]
O=C(O)CCCC[C@@H]1SC[C@H]2NC(=O)N[C@H]12	nt	nt	nt	nt	-27%	nt
COc1ccc(/C=C/C(=O)c2nc3ccccc3n2CC(=O)c2ccc(OC)cc2)cc1	-16%	16µM*	-18	-18%	-8%	-15%
c1ccc(CCc2nn3c(Cc4ccccc4)nnc3s2)cc1	0%	8.9µM*	-13	11µM*	-11%	2%
COc1ccc(-c2nn(-c3ccccc3)cc2/C=C2/SC(=S)N(Cc3ccco3)C2=O)c(C)c1	2%	-9%	23	-9%	13%	14%
O=C(COC(=O)CNC(=O)c1cccc([N+](=O)[O-])c1)NCc1ccco1	1%	10%	nt	nt	14%	-2%
COc1ccc(C(=O)OCc2c(C)noc2C)cc1	4%	?	nt	nt	-13%	15%
CC(C)Cn1c(=S)[nH]c2cc(Cl)ccc21	6%	8.9µM*	nt	nt	-50%	4%
O=C1CN(C(=O)COC(=O)C2=COCCO2)c2ccccc2N1	-3%	12%	?	nt	-26%	-3%
COc1ccc(OCc2csc(N)n2)cc1	4%	11%	nt	nt	-105%	-4%
O=C1CSC(c2ccccc2Cl)N1 (centres undefined)	-2%	7%	nt	nt	-1%	-4%
Cc1ccc2cc(C#N)c(N3CCN(C)CC3)nc2c1	10%	-9%	-23	-13%	8%[1.9 µM]	-7%
SMILES	CBFb-RUNX1 inh	ALDH1A1 block	PNC inhibitor	HPGD inh	HTT ATP protect	HTT aggregate
COc1ccccc1NC(=O)CNc1ccc(F)c(Cl)c1	-2%	-16%	-1	nt	7%[10 µM]	7%
COc1ccc(OC)c(C2=Nn3c(nnc3-c3cc(OC)ccc3OC)SC2)c1	-1%	nt	nt	nt	nt	nt
COc1ccc(C(=O)NNc2ccccc2)cc1OC	0%	22µM*	-3	?	-37%	3%
COc1ccc(N(C)S(=O)(=O)c2cccc(C(=O)NCc3ccc4c(c3)OCO4)c2)cc1	2%	-8%	nt	nt	-38%	-27%
Clc1ccc(C2CC(c3ccco3)n3ncnc3N2)cc1Cl (centres undefined)	0%	32µM*	0	-3%	-1%[10 µM]	18%
COC(=O)c1ccc(C)c(NS(=O)(=O)c2ccc(OC)cc2)c1	0%	0.79µM*	-94*	-2%	-6%[10 µM]	-5%
CCCCNC(=S)N(C)/N=C/c1ccc(F)cc1	?	3%	-21	28µM*	-43%[10 µM]	5%
O[C@H](C[C@@H]1CCCCN1)c1ccc2c(c1)oc1ccccc12	nt	8%[13.5 µM]	nt	-1%	5%[10 µM]	nt
O=C(O)c1ccc(CSc2nc3ccc(N4C(=O)C5C6C=CC(C6)C5C4=O)cc3s2)cc1 (centres undefined)	-6%	28µM*	27	16µM*	-10%[0.074 µM]	-18%
O[C@@](CCN1CCCCC1)(c1ccccc1)[C@@H]1C[C@H]2C=C[C@@H]1C2	0%[21.7 µM]	7%[20.9 µM]	nt	-2%	3%[40.3 µM]	nt
Cc1c(CCOC(=O)C23CC4(C)CC(C)(CC(C)(C4)C2)C3)sc[n+]1CC(=O)c1ccccc1	1%	9%	nt	nt	nt	nt
